From ChEMBL document CHEMBL4888484, “Replenishing the malaria drug discovery pipeline: Screening and hit evaluation of the MMV Hit Generation Library 1 (HGL1) against asexual blood stage Plasmodium falciparum ,using a nano luciferase reporter read-out” (2022)
“And” between values parts separate entries of the source, which are not always exact repeats. Identical values can stand only once. Among all 4,800 compounds or so, about 420 (8.8%) showed an effect of 50% or more. The list comes from a sample in which strong results are over-represented; it also holds similar structures and randomly drawn compounds.

Test system: Plasmodium falciparum
Assay: Confirmatory screen in NF54 nanoGlo assay, in single point, at 2uM, 72h
Type: functional, Erythrocyte
Conditions: timepoint 72 hour

Row | SMILES | % Inhibition | % Inhibition (2 µM)
1 | CCN(CCN(C)C)C(=O)c1cccc(-c2ccc3nccc(N)c3c2)c1 | 70% | 
2 | Cn1ncc2c(NCCO)nc(N3CCCCCC3)nc21 | 5% | 
3 | O=C(Nc1cccc(C(F)(F)F)c1)C(Oc1ccccc1)Oc1ccccc1 | -20% | 
4 | CC(C)C(=O)N1CC[C@H](CC(=O)NCc2ccncc2)C1 | 0% | 
5 | Cc1cc(CN(C)Cc2nccn2C)ccc1N1CCCCC1 | -1% | 
6 | O=C(NCc1cccnc1Oc1ccccc1)c1cccnc1 | 5% | 
7 | Cc1c(C2CC2)n[nH]c1NC(=O)C1CC1c1ccccc1 (stereo not drawn) | -1% | 
8 | COc1ccc(NC(=O)Cn2c(C(F)(F)F)nc3cc4c(cc32)OCCCO4)cc1 | 4% | 
9 | Cc1c(-c2nn3c(Cc4ccc(Cl)cc4)nnc3s2)cnn1-c1ccccc1 | -16% | 
10 | CCOC(=O)N1CCC(NC(=O)c2cn[nH]c2-c2ccc(OCC)c(Cl)c2)CC1 | 2% | 
11 | O=C(CC(O)c1cccc(F)c1)NCCC1CCCCO1 (stereo not drawn) | -1% | 
12 | Cc1ccccc1NC(=O)N1CCN(C(=O)c2nonc2N)CC1 | -7% | 
13 | CC(C)[C@@H]1CCc2ccccc2N1Cc1nc(N)nc(N(C)C)n1 | -4% | 
14 | Brc1cncnc1N1CCC[C@H](c2nnn[nH]2)C1 | -15% | 
15 | COc1cc(Br)ccc1C1NC(=O)C2COCCN21 (stereo not drawn) | 7% | 
16 | NC(=O)c1ccc(C(F)(F)F)n(CC(=O)N(Cc2ccc(F)cc2)C2CCCCC2)c1=O | -6% | 
17 | Cc1ccc(C(=O)N2CCCC23CCC3)nn1 | -11% | 
18 | O=C(NCCN1CCCC1)c1ccc2nc(-c3ccc(Cl)cc3)cn2c1 | 18% | 
19 | Cc1nc(COc2nc(C(C)(C)C)no2)cs1 | -10% | 
20 | CCc1ccc(/C=C/c2c[nH]c3ccccc23)[n+](CC)c1 | 89% | 
21 | COCCN(CC1CN(Cc2ccccn2)CC1c1cccc(F)c1)C(=O)COC (stereo not drawn) | -3% | 
22 | CC(C)c1ccc(Oc2cnn(-c3cccc(Cl)c3)c(=O)c2Nc2cccc(C(=O)NC3CC3)c2)cc1 | 48% | 
23 | CC(C)(C)CCN1CCN(S(=O)(=O)C[C@H]2CCCS(=O)(=O)C2)CC1 | -3% | 
24 | Cc1noc(C)c1CN1CCCN(C(=O)c2n[nH]c3ccccc23)CC1 | 0% | 
25 | N#Cc1ccc(C(=O)N[C@H]2CCCc3c2cnn3-c2ccccn2)cc1 | 2% | 

Row | SMILES | % Inhibition | % Inhibition (2 µM)
26 | NS(=O)(=O)Cc1ccc(CNc2ccc3ccc(F)cc3n2)cc1 | 3% | 
27 | CC(C)c1cccc(Nc2nc3ccncc3n(C(C)C)c2=O)c1 | 95% | 
28 | CC(O)CC(C)(C)CNC1CCCc2occc21 (stereo not drawn) | -12% | 
29 | COc1ccc(C(=O)Nc2nnc([C@H]3CC(=O)N(c4ccc(C)cc4)C3)o2)cc1OC | -16% | 
30 | Cc1ccc(Cc2nn3c(C4CCN(S(C)(=O)=O)CC4)nnc3s2)cc1C | -8% | 
31 | CCCc1cc(-c2nc(-c3ccc(-n4nc(C)cc4N)cc3)no2)n(C)n1 | 48% | 
32 | C[C@@H](C1CC1)N(C)S(=O)(=O)Cc1cc(Cl)cc(Cl)c1 | -3% | 
33 | COc1cc(C(=O)N2CCN(c3ccccc3)CC2)cc2occc12 | -2% | 
34 | CNC(=O)c1cc(N2CCN(c3ncc(C(F)(F)F)cc3Cl)CC2)ccc1NC(=O)c1ccccc1Cl | 7% | 
35 | O=S(=O)(Cc1ccno1)NCCc1ccccc1OC(F)F | 2% | 
36 | O=C(NC1CCN(Cc2ccccc2)CC1)c1cnn2c(-c3ccc4c(c3)OCO4)ccnc12 | 3% | 
37 | NCc1cccc(C(=O)N2CCc3cc4ccc3[C@@H]2c2cccc(c2)OCCCNC(=O)c2cc(ccc2O)O4)c1 | 93% | 
38 | CC(C)(C)OCCON=C(N)c1cccs1 | 10% | 
39 | CC(C)NC(=O)N(C)Cc1ccc(F)cc1 | 0% | 
40 | O=c1cc2c(nn1Cc1ccccc1Cl)-c1ccccc1CC2 | -8% | 
41 | Cc1cc(S(=O)(=O)NC(=O)c2ccnc(C3CCCC3)n2)c(C)s1 | -2% | 
42 | COc1ccc(Cn2nc(C)n(-c3cccc(F)c3)c2=O)cc1 | -1% | 
43 | O=C(NCc1cccc(C(F)(F)F)c1)c1csc(C(=O)NC2CCCC2)n1 | -14% | 
44 | Cn1nnc(Cn2nnc(-c3ccccc3)n2)n1 | -11% | 
45 | COc1cc(N)ccc1OCC(F)F | 2% | 
46 | Cc1ccc(-c2noc(CCC(=O)NC[C@H]3CCCO3)n2)c(=O)n1C(C)C | -1% | 
47 | Cn1c(N)c(S(=O)(=O)N2CCN(c3ccccc3Cl)CC2)c(=O)n(C)c1=O | 61% | 
48 | Cc1cc(NS(=O)(=O)c2cccs2)n(-c2ccncc2)n1 | 2% | 
49 | COC(=O)c1[nH]c(C)cc1NC(=O)C1=CCCCCC1 | -2% | 
50 | CCNC(=O)C(=O)NCc1ccc(OC)cc1 | -17% | 

Row | SMILES | % Inhibition | % Inhibition (2 µM)
51 | COc1ccc(CNc2nc(-c3nnc(-c4ccccc4)o3)nc3ccccc23)cc1 | 55% | 
52 | CCc1cc(C(=O)N2CCC3(CC2)C[C@H](c2ccccc2)C(=O)N3C)no1 | -8% | 
53 | Cc1cccc(C(=O)Nc2c(C#N)c(-c3ccccc3)c(-c3ccccc3)n2Cc2ccccc2)c1 | 3% | 
54 | Cc1ccc(C(=O)Nc2ccc(N3CCN(CCC#N)CC3)cc2C(=O)O)cc1 | -12% | 
55 | CCCN(CCC)C(=O)CCC(=O)N[C@]1(C(F)(F)F)CCc2ccccc21 | 15% | 
56 | c1ccc(C[C@]2(c3ccccc3)CCNC2)cc1 | 1% | 
57 | C[N+]12CCCCC1C(OC(=O)C1(c3ccccc3)CCCC1)CCC2 (stereo not drawn) | 96% | 
58 | CN(CCOc1ccc(Cl)cc1Cl)[C@H]1CCS(=O)(=O)C1 | -7% | 
59 | CCOc1ccc(C2c3[nH]c4ccccc4c3C[C@H]3C(=O)N(C4CCN(Cc5ccccc5)CC4)CC(=O)N23)cc1OC (stereo partly drawn) | 80% | 
60 | Cc1ccc(CNC2CCN(C)CC2)c(OCc2ccco2)c1 | -3% | 
61 | Cc1cncc(C(=O)N2CC(n3cnnc3C)C2)c1 | -19% | 
62 | O=C(Cc1ncc(C(F)(F)F)cc1Cl)c1ccc(Cl)cc1Cl | -6% | 
63 | Cc1ccc(S(=O)(=O)NCC2(CNS(=O)(=O)c3ccc(C)cc3)CN(S(=O)(=O)c3ccc(C)cc3)C2)cc1 | 7% | 
64 | O=C(Cc1ccccc1)Nc1cccc2c1C(=O)N(c1ccccc1)C2=O | -14% | 
65 | COc1cccc(-c2cc(O)cc(CC[C@H]3CCCCN3)c2)n1 | 73% | 
66 | CC(C)(C)c1cc([C@H](c2ccc(Cl)cc2)N2CCCCC2)cc(C(C)(C)C)c1O | 2% | 
67 | O=C1CCCc2nc3[nH]n(-c4ccccc4)c(=O)c3cc21 | 8% | 
68 | COc1ccccc1N1CCN(c2nc(Nc3ccc(F)cc3)c3nc[nH]c3n2)CC1 | -18% | 
69 | COc1ccc(NC(=O)Cc2c(C)nn(-c3nc(C)cs3)c2O)c(OC)c1 | -7% | 
70 | C=CCOc1ccc(Cl)c(C(=O)N[C@H]2CCS(=O)(=O)C2)n1 | 0% | 
71 | CC(C)n1[nH]c(=O)c2c(C3CCCCC3)c3sc(=O)[nH]c3nc21 | -3% | 
72 | CCn1cc(C#N)c(=O)c2cc(F)c(N3CCN(Cc4ccccc4)CC3)cc21 | 69% | 
73 | CCN(CCc1ccncc1)S(=O)(=O)c1ccc(N2C(=O)CCS2(=O)=O)cc1C | 6% | 
74 | Cc1ccc(C2=C[C@@H](c3ccc(Cl)cc3)n3nc(NC(=O)c4ccccc4)nc3N2)cc1 | 94% | 
75 | Cc1nc([C@@H]2CCCN2c2nc(C3CCCC3)ns2)no1 | -6% | 

Row | SMILES | % Inhibition | % Inhibition (2 µM)
76 | COc1ccc2ncc(=O)n(CCOc3ccccc3)c2c1 | 4% | 
77 | CC(C)(C)OC(=O)NC1CCCN(CC2CN(c3ccc(F)cc3)C(=O)O2)C1 (stereo not drawn) | -8% | 
78 | Cc1cccnc1C(=O)N1CC(n2cnnc2[C@@H]2CCCO2)C1 | -2% | 
79 | CCN1C(=O)c2ccccc2N2C(=O)CC[C@@]12C(=O)Nc1cccc(OC)c1 | 92% | 
80 | COc1ccc(NC(=O)CN2N=C(C(=O)Nc3ccc(F)cc3)CCC2=O)cc1 | -7% | 
81 | Cc1ccc(Cn2c(=O)c(C(=O)NCc3ccc4c(c3)OCO4)nn(-c3ccc(C(C)C)cc3)c2=O)cc1 | 64% | 
82 | CC[C@H](C)N1CCN(Cc2cccc(Oc3ccccc3)c2)CC1 | -6% | 
83 | CCOc1ccc2ccccc2c1C(=O)Nc1cc(C)nn1-c1nc2c(c(=O)[nH]1)CCC2 | 94% | 
84 | O=C(NC1CC1)c1cn(CC2(O)CCN(Cc3ccccc3)CC2)nn1 | 0% | 
85 | C[C@H](C(=O)NCc1cc(F)cc(F)c1)C1CCOCC1 | -5% | 
86 | CCN(C)C1(CNC(=O)c2ccc(-c3cc(F)ccc3O)cc2)CCCC1 | 26% | 
87 | CCC(C(=O)Nc1ccc2c(c1)CN(CCc1ccc(OC)c(OC)c1)C(=O)C(C)O2)c1ccccc1 (stereo not drawn) | 94% | 
88 | O=C(c1cnc(Nc2nc3ccccc3o2)nc1)N1CCN(c2ccccc2)CC1 | 0% | 
89 | CC(C)[C@@H]1CN(C(=O)c2ccncc2)c2ccccc2N1 | -7% | 
90 | CC(C)c1ccc(-c2nn3c(C4CCN(S(C)(=O)=O)CC4)nnc3s2)cc1 | -20% | 
91 | CC(C)NC(=O)c1ccc(CN2C(=O)COc3ccc(C(=O)COc4ccc(F)c(F)c4)cc32)o1 | 4% | 
92 | COc1cccc(-c2nc(C)c(C(=O)Nc3n[nH]c(CC(C)C)n3)s2)c1 |  | 78% and 70%
93 | N#Cc1ccc(N2CCN3C(=O)NCC3C2)nc1N1CCN2C(=O)NCC2C1 (stereo not drawn) | -12% | 
94 | CCOc1cc(-c2cc(-c3ccccc3O)nc3ccc4ccccc4c23)cc(Br)c1O | 91% | 
95 | Cc1cc2nc(C)c3c(n2n1)N(Cc1ccccc1Cl)CC3 | -2% | 
96 | O=C(Nc1cnc2ccccc2c1)c1ccccc1C(=O)c1ccc(F)cc1 | 96% | 
97 | Cc1ccc(OCC(=O)Nc2cc(C)nn2-c2nc3c(cnn3-c3ccc(C)c(C)c3)c(=O)[nH]2)cc1 | 65% | 
98 | Cc1cc(=O)n2ncc(C(=O)NCc3cc(F)cc(F)c3)c2[nH]1 | -13% | 
